# Assay outcomes deposited in PubChem BioAssay by National Center for Advancing Translational Sciences (NCATS).
# nsP2pro primary = blocks chikungunya virus nsP2 protease peptide cleavage. Q8JUX6. FRET peptide cleavage, nsP2pro, fluorescence 1 h. Potency, µM (doses to about 24.9 µM), for the others: at the highest dose activity change, negative = inhibition, actives largely listed as inhibitors. 31,000 tested, 1.1% active. AID 1964107; calls by dose curve; further: nearly all actives have a fitted effect of over 60% in size
#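 FRET cleavage of 2.5 uM peptide 2 by 150 nM CHIKV protease domain at pH 8.0 (Tris, Tween 20). Compounds at 7 concentrations (up to 25 uM) preincubated 15 min. Fluorescence read after 1 h at room temperature.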
# The depositor's hits bear a star; i = inactive; [ ] = remark or other dose. The full list was thinned out, with hits kept by preference. On the % scale 0 is the no-effect control and ±100 the full control effect; potency means the concentration at half of the fitted maximal effect.
SMILES,nsP2pro primary
CC(=O)Nc1sc2c(c1-c1nc3ccccc3s1)CCN(C1COC1)C2,-15.8%
CC(O)CC(=O)O (centres undefined),15.9µM*
O=C1c2ccccc2C(=O)N1c1cccnc1,i
Cc1ccc(CN(C)c2ncnc3ccc(-c4ccc(C(=O)O)o4)cc23)o1,1.0%
COC(=O)OCOc1c2n(ccc1=O)N([C@@H]1c3ccccc3SCc3c1ccc(F)c3F)[C@@H]1COCCN1C2=O,-6.4%
C=C1C(=O)OC2C1CCC1(C)C(O)CCC(=C)C21 (centres undefined),61.5%
CC1(C)[C@H](C=C(Cl)Cl)[C@@H]1C(=O)OCc1c(F)c(F)cc(F)c1F,-4.1%
O=C(Nc1ccc2nc(SCC(=O)N3CCc4ccccc43)sc2c1)c1cccc(Cl)c1,-15.9%
O=C(Nc1cccc(Cc2ccccc2)c1)c1ccc(-c2cccc([N+](=O)[O-])c2)o1,4.5%
COc1ccc2cc(CNc3ccccc3)c(=O)n(CC(=O)Nc3ccc(C(C)=O)cc3)c2c1,-9.8%
CC1CCC(=O)CC(SCC(O)C(=O)O)CCC(=O)O1 (centres undefined),11.1µM*
Cn1cc(-c2cnc(Nc3cccnc3)c3c2CCO3)cn1,8.91µM*
Cn1cc(-c2cnc(Nc3ccc(F)cc3)c3c2CCO3)cn1,-5.4%[39.2 µM]
O=C(O)C(c1ccc2c(c1)OCCO2)N1CCCN(c2ncccn2)CC1 (centres undefined),-3.9%
Cc1nc(CNc2ncnc3ccc(-c4oc(-c5ccccc5)nc4C)cc23)cs1,i
N#Cc1nc(-c2cccc3ccccc23)oc1NC1CNC1,i
Cc1ccc(S(=O)(=O)c2nc(-c3ccccc3F)oc2NCc2ccccc2)cc1,-2.2%
CC1(C)CC(=O)N(CCCCN2CCN(c3ncccn3)CC2)C(=O)C1,-6.1%
CCc1ccc(NS(=O)(=O)c2[nH]ncc2C(=O)OC)cc1,10µM*
Cc1ccc(N[S+](=O)([O-])c2cc3c(cc2Cl)CCC(=O)N3)cc1Br,-1.3%
COC(=O)c1ccccc1NC(=O)CSc1nc2sc3c(c2c(=O)[nH]1)CCCC3,10µM*
CCCNC(=O)[C@H]1O[C@@H]1C(=O)N[C@H](C(=O)N1CCC[C@@H]1C(=O)O)[C@@H](C)CC,-17.7%
Cc1oc(-c2ccc(C(=O)NCCCOC(C)C)cc2)nc1CS(=O)(=O)c1ccccc1,-17.7%
C=CCNC1=C2C[C@@H](C)C[C@H](OC)[C@H](O)[C@@H](C)/C=C(\C)[C@H](OC(N)=O)[C@@H](OC)/C=C\C=C(/C)C(=O)NC(=CC1=O)C2=O,-23.5%
COCCn1ccc2c(C3=CCOCC3)nc(-c3cccc4[nH]ccc34)cc21,-6.1%[39.2 µM]
SMILES,nsP2pro primary
CCCCC(C)(O)CC=C[C@H]1[C@H](O)CC(=O)[C@H]1CCCCCCC(=O)OC (some centres undefined),1.4%
CC1=CC(=O)CC2C1(O)CCC(C)C21CC(c2ccoc2)OC1=O (centres undefined),33.1%
O=C(N[C@H]1CO[C@H]2[C@@H]1OC[C@@H]2Nc1nccc(-c2ccco2)n1)c1ccco1,1µM*
O=C(NO)c1cccc(C(=O)NCCc2ccccc2)c1,-8.5%
COc1ccc(NC(=O)CNS(=O)(=O)c2cccs2)c(OC)c1,-16.4%
O=C(COc1ccccc1)N[C@H]1CO[C@H]2[C@@H]1OC[C@@H]2Nc1nccc(-c2ccco2)n1,12.6µM*
Cc1ccc(-c2ccc(=O)n(CCNCCc3ccccc3)n2)cc1,i
C[C@]12CC[C@H]3[C@@H]([C@H](O)CC4=CC(=O)CC[C@@]43C)[C@@H]1CC[C@@H]2O,2.9%
CC(=O)N1CCc2sc(C(=O)NC3CCN(Cc4ccccc4)CC3)cc2C1,1.0%
CC(C)C(=O)N1Cc2ccccc2NC(=O)C12CCNC2 (centres undefined),-7.8%[39.2 µM]
CC(C)=CCC[C@](C)(O[C@@H]1O[C@H](CO)[C@@H](O)[C@H](O)[C@H]1O)[C@H]1CC[C@]2(C)[C@@H]1[C@H](O)C[C@@H]1[C@@]3(C)CC[C@H](O)C(C)(C)[C@@H]3CC[C@]12C,-0.5%
COC(=O)c1ccccc1NC(=O)Cn1c(CCC(=O)O)ccc1-c1cccs1,2.1%
O=C(NCCc1c[nH]c2ccc(O)cc12)c1ccc2ccccc2c1O,1.9%
CCCCc1ccc(NS(=O)(=O)c2ccc(F)cc2)cc1,-8.7%
CCOc1ccc(C(c2c(O)cc(C)n(Cc3ccco3)c2=O)N2CCN(C)CC2)cc1 (centres undefined),12.6µM*
CC(=O)CCC1C(=O)N(c2ccccc2)N(c2ccccc2)C1=O,4.7%
CNc1oc(-c2cccc3ncccc23)nc1C#N,-3.4%
COCCNC(=O)c1cc2c(Cl)nc3ccc(C)cc3c2s1,12.8%
CCN1CCN(c2ncc3c(n2)CCN(Cc2ccc(C)s2)C3)CC1,21.2%
Cc1ccc(-c2cn(CC3CCCN(c4cc(C)nc(N)n4)C3)nn2)cc1 (centres undefined),-16.1%
CN1CC(C(=O)N2CCN(Cc3ccccc3)CC2)NC1=O (centres undefined),-3.3%[39.2 µM]
